Data reported in PubChem BioAssay (NCI).
Compounds without any hit were thinned out: in the full panel of roughly 83,000, 20% have a hit.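 A percent growth of 40 corresponds to 60% growth inhibition; 0 means no net growth; -100 means all cells died. Active threshold: below 10.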 A number with no mark means an inactive call. The source made the active and inactive calls.

How the values were obtained:
Assay in all cases: NCI-60 one-dose screen, 48 h (100 = growth as untreated, 0 = no growth, -100 = all killed)
Details in all cases: 10 µM unless noted
DU-145 prostate = system: DU-145 prostate
K-562 leukemia = system: K-562 leukemia
MALME-3M melanoma = system: MALME-3M melanoma
MDA-MB-231 breast = system: MDA-MB-231 breast
RXF 393 renal = system: RXF 393 renal
SF-268 CNS = system: SF-268 CNS
SF-295 CNS = system: SF-295 CNS
SF-539 CNS = system: SF-539 CNS
UACC-257 melanoma = system: UACC-257 melanoma
HCT-15 colon = system: HCT-15 colon
HT29 colon = system: HT29 colon
SNB-75 CNS = system: SNB-75 CNS
SNB-19 CNS = system: SNB-19 CNS
U251 CNS = system: U251 CNS
PC-3 prostate = system: PC-3 prostate
SK-MEL-5 melanoma = system: SK-MEL-5 melanoma
UACC-62 melanoma = system: UACC-62 melanoma
LOX IMVI melanoma = system: LOX IMVI melanoma
SK-MEL-28 melanoma = system: SK-MEL-28 melanoma

Compound | growth (DU-145 prostate) | growth (K-562 leukemia) | growth (MALME-3M melanoma) | growth (MDA-MB-231 breast) | growth (RXF 393 renal) | growth (SF-268 CNS) | growth (SF-295 CNS) | growth (SF-539 CNS) | growth (UACC-257 melanoma) | growth (HCT-15 colon) | growth (HT29 colon) | growth (SNB-75 CNS) | growth (SNB-19 CNS) [%] | growth (U251 CNS) | growth (PC-3 prostate) | growth (SK-MEL-5 melanoma) | growth (UACC-62 melanoma) | growth (LOX IMVI melanoma) | growth (SK-MEL-28 melanoma)
OC(c1cc(-c2cccc(Cl)c2)nc2ccccc12)C1CCCCN1 (centres undefined) | -33.8% (active) | -47.2% (active) | -69.6% (active) | -6.36% (active) | -46.4% (active) | 21.4% | -47.5% (active) | -52.9% (active) | -91.9% (active) | -61.9% (active) | -74.5% (active) | -5.41% (active) | 18.1 | -85.1% (active) | -26.2% (active) | -67.5% (active) | -41.2% (active) | -90.7% (active) | -94.2% (active)
O=C1c2cccc(NCCN=Cc3ccccc3O)c2C(=O)c2c(NCCN=Cc3ccccc3O)cccc21 | 16% | 38% | 21.8% | 21% | 33.9% | 7.05% (active) | 49.8% | 22.4% | 94.6% | 38.7% | -4.87% (active) | 29.3% | 14.3 | 7.41% (active) | 10.2% | 52.7% | 81.5% | -3.1% (active) | 50.2%
O=C(NC1CCCCC1)c1ccc(Nc2ncnc3c2cnn3-c2ccccc2)cc1 | 54.6% | 73.2% | 2.93% (active) | 8.76% (active) | 62.2% | 36.9% | 73.4% | 43.7% | 56.5% | 66.6% | 70.2% | -20.3% (active) | 48.7 | 40.2% | 53.3% | 75.4% | 63.9% |  | 62.2%
O=C(/C=C/c1cccc(O)c1)c1cccc(-n2cc(-c3ccccc3)[nH]c2=O)c1 | -16.9% (active) | 1.71% (active) | 0.0704% (active) | -5.57% (active) | -62.4% (active) | 7.61% (active) | 64.8% | -27.4% (active) | 95.6% | -18.9% (active) | 9.73% (active) | 41.2% | 50 | -77% (active) |  | 55.3% | 55.7% | -69.5% (active) | 30.8%
O=c1[nH]c(SCc2ccccc2)nc2nc(Nc3ccc(NC(=S)Nc4ccccc4)cc3)nc(-c3ccc(O)cc3O)c12 | 112% | 90.6% | 75% | 98% | 66.2% | 92.6% | 101% | 91.8% | 109% | 108% | 115% | 84.6% | 86.9 | 85.3% | 82.6% | 101% | 87.9% | 98% | 94.3%
c1ccc2nc(Cn3c[n+](Cc4ccc5ccccc5n4)c4ccccc43)ccc2c1 | 60.8% | 17.8% | 20.3% | 26.4% | 44.1% | 54.9% | 55.5% | 41.5% | -9.49% (active) | 98.7% | 15.5% | 41.4% | 30.5 | 34% | 14.6% | -83.9% (active) | -16.4% (active) | 25.8% | 39.4%
CCCCCN(CCCCC)CCCNc1c2c(nc3ccc(Cl)cc13)CCCC2 | 66.6% | 14.2% | 35.5% | 18.5% | 57.1% | 76.1% | 37.8% | 47% | 13.2% | 32.5% | 1.62% (active) | 47.9% | 60.8 | 35% | 41.7% | 23.4% | 51% | 14% | 71.2%
O=C1CSC(c2ccccc2O)N1c1nnc(Cn2ccnc2)o1 (centres undefined) | 80.9% | 43.5% | 101% | 61.6% | 74.7% | 55.7% | 20.7% | 55.6% | 78.7% | 28.8% | 86.2% | 74.9% | 86.3 | 66.6% | 64.6% | 55.1% | 77.4% | 56% | 74.8%
O=C(NN1C(=O)c2cc(C(=O)O)c(C(=O)O)cc2C1=O)c1ccncc1 | 144% | 62.4% | 76.8% | 80.6% | 127% | 93.5% | 102% | 112% | 114% | 103% | 108% | 145% | 106 | 100% | 84.6% | 106% | 92.3% | 109% | 94.2%
